Laboratory results reported in the antibiotic and cytotoxicity screens of Wong et al. (2023).
About 3,300 (8.5%) of roughly 39,000 compounds were called active. What follows is part of a selection rich in actives, with near analogues and random picks from the rest.

tested on: HepG2; assay: cytotoxicity call (relative viability < 0.9); details: 10 µM

Row | Compound | cytotoxicity call
1 | C[C@@H]1CN([C@@H](C)CO)S(=O)(=O)c2ccc(-c3ccncc3)cc2O[C@@H]1CN(C)S(=O)(=O)c1ccccc1F | inactive
2 | C[C@@H]1CCCCO[C@H](CN(C)C(=O)Nc2ccc(F)cc2)[C@@H](C)CN([C@@H](C)CO)C(=O)c2cc(NC(=O)Cc3ccccc3)ccc2O1 | inactive
3 | CCCCCCC#C[Si](O[C@H](c1ccccc1)c1cn(Cc2cccc(Cl)c2)nn1)(C(C)C)C(C)C | inactive
4 | C[C@H](N[C@@H](CCc1ccccc1)C(=O)O)C(=O)N1CCC[C@H]1C(=O)O | inactive
5 | CCC(=O)N(C)C[C@H]1Oc2ncc(C#C[C@H](C)O)cc2C(=O)N([C@H](C)CO)C[C@H]1C | inactive
6 | O=C(C[C@H]1CC[C@@H]2[C@H](COC[C@H](O)CN2C(=O)c2cccnc2)O1)NCC1CC1 | inactive
7 | C[C@H](CO)N1C[C@H](C)[C@H](CN(C)Cc2ccccc2)Oc2ccc(NC(=O)CCCCCC(=O)Nc3ccccc3N)cc2C1=O | inactive
8 | C[C@@H]1CCCCO[C@H](CN(C)C(=O)Cc2ccccc2)[C@H](C)CN([C@@H](C)CO)C(=O)c2cc(NS(=O)(=O)c3ccc(Cl)cc3)ccc2O1 | inactive
9 | C[C@@H]1CCCCO[C@@H](CN(C)S(=O)(=O)c2cccs2)[C@H](C)CN([C@H](C)CO)C(=O)c2cc(NC(=O)Nc3ccccc3)ccc2O1 | active
10 | CCOC(=O)CC1(C)NNC(=S)NN1 | inactive
11 | O=C(C[C@H]1CC[C@H]2[C@@H](COC[C@@H](O)CN2S(=O)(=O)c2cccc(Cl)c2)O1)NCc1ccc2c(c1)OCO2 | inactive
12 | O=C(N[C@H](c1ccc(Cl)cc1)c1ccsc1)C1CCN(Cc2ccc(Oc3ccccc3)cc2)CC1 | inactive
13 | O=c1nc(C(F)(F)F)[nH]c2nc[nH]c12 | inactive
14 | C[C@H](CO)N1C[C@H](C)[C@@H](CN(C)S(=O)(=O)c2ccccc2)OCCCC[C@H](C)Oc2ccc(NC(=O)Nc3ccc(F)cc3)cc2C1=O | inactive
15 | COc1ccc(NC(=O)Nc2ccc3c(c2)[C@@H]2C[C@@H](CC(=O)NCC(F)(F)F)O[C@@H](CO)[C@@H]2O3)cc1 | inactive
16 | C[C@@H]1CN([C@@H](C)CO)C(=O)c2c(c3ccccc3n2C)-c2ccccc2CO[C@@H]1CN(C)C(=O)CCC(F)(F)F | inactive
17 | CN1CCN(C(=O)C[C@@H]2C[C@H]3c4cc(NC(=O)c5ccc6c(c5)OCO6)ccc4O[C@H]3[C@H](CO)O2)CC1 | inactive
18 | CC(C)c1ccccc1OC[C@@H](O)CN | inactive
19 | C[C@@H]1CN([C@@H](C)CO)C(=O)c2cccc(NS(=O)(=O)c3ccccc3)c2O[C@@H]1CN(C)S(C)(=O)=O | inactive
20 | C[C@@H]1CN([C@@H](C)CO)C(=O)c2cc(NC(=O)Nc3ccccc3)ccc2O[C@@H](C)CCCCO[C@H]1CN(C)Cc1ccc(Cl)c(Cl)c1 | inactive
21 | C[C@H](CO)N1C[C@H](C)[C@@H](CN(C)C(=O)Nc2ccc3c(c2)OCO3)Oc2ncc(-c3cncnc3)cc2C1=O | active
22 | COc1ccc(S(=O)(=O)N(C)C[C@@H]2Oc3c(NC(=O)c4cc(C)nn4C)cccc3C(=O)N([C@@H](C)CO)C[C@H]2C)cc1 | inactive

Row | Compound | cytotoxicity call
23 | C[C@@H]1CN([C@H](C)CO)C(=O)c2cc(NC(=O)Nc3ccc4c(c3)OCO4)ccc2O[C@@H](C)CCCCO[C@H]1CN(C)Cc1ccc(Cl)c(Cl)c1 | active
24 | COc1ccccc1S(=O)(=O)N(C)C[C@H]1Oc2cc(C#CCC(C)C)ccc2S(=O)(=O)N([C@H](C)CO)C[C@@H]1C | inactive
25 | CCCCc1nc(-c2ccc(OCCCN(CC)CC)cc2)cn1-c1ccc(Oc2ccc(Cl)cc2)cc1 | active
26 | O=C(NCO)c1ccc([N+](=O)[O-])cc1 | inactive
27 | C[C@@H]1CN([C@H](C)CO)C(=O)Cc2cc(NC(=O)Nc3cccc4ccccc34)ccc2O[C@H]1CN(C)S(=O)(=O)c1ccc(F)cc1 | inactive
28 | CC(=O)O[C@@H]1[C@@H]2C[C@@H]([C@H]1OC(C)=O)[C@@H]1C(=O)N(C)C(=O)[C@@H]21 | active
29 | CC(C)NC(=O)Nc1ccc2c(c1)C(=O)N([C@@H](C)CO)C[C@H](C)[C@@H](CN(C)S(=O)(=O)c1cn(C)cn1)OCCCC[C@H](C)O2 | inactive
30 | COc1ccc(NC(=O)Nc2ccc3c(c2)C(=O)N([C@H](C)CO)C[C@@H](C)[C@H](CN(C)Cc2ccc4c(c2)OCO4)OCCCC[C@@H](C)O3)cc1 | inactive
31 | Clc1ccc2nncn2n1 | inactive
32 | Cc1ccc(S[C@]2(C(=O)NCC(C)C)CC(=O)N(Cc3ccccc3C(F)(F)F)[C@@H]2c2ccc(CO)cc2)cc1 | inactive
33 | CC1(C)CCC(c2ccc(Cl)cc2)=C(CN2CCN(c3ccc(C(=O)NS(=O)(=O)c4ccc(N[C@@H](CCN5CCOCC5)CSc5ccccc5)c(S(=O)(=O)C(F)(F)F)c4)cc3)CC2)C1 | active
34 | COc1ccc(S(=O)(=O)Nc2ccc3c(c2)C(=O)N(C)C[C@@H](OC)[C@H](C)CN(C(=O)NC(C)C)[C@H](C)CO3)cc1 | inactive
35 | C(=N\Cc1cccnc1)/c1c2ccccc2cc2ccccc12 | active
36 | CCCNC(=O)N(C)C[C@@H]1Oc2ncc(-c3ccc(C(=O)N(C)C)cc3)cc2C(=O)N([C@H](C)CO)C[C@H]1C | inactive
37 | C[C@H]1CN([C@@H](C)CO)S(=O)(=O)c2ccc(C#CC3(O)CCCC3)cc2O[C@@H]1CN(C)C(=O)Nc1ccccc1 | inactive
38 | C[C@H]1CN([C@@H](C)CO)C(=O)c2cccc(NS(=O)(=O)c3cn(C)cn3)c2O[C@H]1CN(C)C(=O)Nc1ccc(F)cc1 | inactive
39 | Cc1noc(C)c1S(=O)(=O)Nc1cccc2c1O[C@H](CN(C)S(C)(=O)=O)[C@H](C)CN([C@@H](C)CO)C2=O | inactive
40 | CC(CCC(=O)O)C1CCC2C3CCC4CC(O)CCC4(C)C3CCC12C (stereo not given) | inactive
41 | C=C1C[C@@]23CC[C@@H]4[C@@](C)(CCC[C@@]4(C)C(=O)OC)[C@H]2CC[C@@H]1C3 | inactive
42 | C[C@@H]1CN([C@H](C)CO)C(=O)c2cc(NS(=O)(=O)c3ccc(Cl)cc3)ccc2O[C@@H](C)CCCCO[C@@H]1CN(C)C(=O)NC1CCCCC1 | active
43 | CCc1cc(=O)oc2c(C)c(O[C@@H]3O[C@H](CO)[C@@H](O)[C@H](O)[C@H]3O)ccc12 | inactive
44 | COc1ccc2c3c([nH]c2c1)[C@H](CO)N(CC1CCCCC1)C[C@]13CN(C1)C(=O)Nc1cccc(c1)F | inactive

Row | Compound | cytotoxicity call
45 | C[C@@H]1CN([C@H](C)CO)C(=O)c2cccc(NC(=O)c3ccno3)c2O[C@H]1CN(C)S(=O)(=O)c1cccs1 | inactive
46 | CS(=O)(=O)N1C[C@H]2CN(Cc3ccncc3)C(=O)[C@@H]2C1 | inactive
47 | Cc1ccc2sc(C)nc2c1 | inactive
48 | C[C@H]1CCCCO[C@H](CN(C)S(=O)(=O)c2ccc(F)cc2)[C@@H](C)CN([C@@H](C)CO)C(=O)c2cc(NC(=O)NC3CCCCC3)ccc2O1 | inactive
49 | CC(C)NC(=O)N(C)C[C@@H]1OCCCC[C@H](C)Oc2ccc(NC(=O)Nc3ccc(C(F)(F)F)cc3)cc2C(=O)N([C@@H](C)CO)C[C@@H]1C | active
50 | C[C@@H]1CN([C@H](C)CO)C(=O)c2cc(NC(=O)Nc3ccccc3)ccc2O[C@@H](C)CCCCO[C@@H]1CN(C)C(=O)C1CCCCC1 | inactive
51 | C[C@H](CO)N1C[C@H](C)[C@@H](CN(C)C(=O)Nc2ccc(C(F)(F)F)cc2)Oc2ccc(NC(=O)Cc3ccccc3)cc2C1=O | inactive
52 | N#CCC(=O)NCc1ccccn1 | inactive
53 | C[C@H](CO)N1C[C@H](C)[C@H](CN(C)S(C)(=O)=O)OCCCC[C@H](C)Oc2ccc(NS(C)(=O)=O)cc2C1=O | inactive
54 | C[C@@H]1CN([C@@H](C)CO)C(=O)c2cc(NC(=O)Nc3ccc(C(F)(F)F)cc3)ccc2O[C@@H]1CN(C)C(=O)Nc1cccc2ccccc12 | inactive
55 | C[C@@H]1CN([C@@H](C)CO)C(=O)c2cc(NS(=O)(=O)c3ccc(Cl)cc3)ccc2O[C@@H](C)CCCCO[C@@H]1CN(C)C(=O)Nc1cccc2ccccc12 | inactive
56 | C[C@H](CO)N1C[C@H](C)[C@H](CN(C)Cc2ccccc2)OCCCC[C@H](C)Oc2ccc(NS(=O)(=O)c3ccc(F)cc3)cc2C1=O | inactive
57 | C[C@H](CO)N1C[C@H](C)[C@@H](CN(C)C(=O)Nc2ccc(F)cc2)Oc2ccc(NC(=O)Nc3ccc(C(F)(F)F)cc3)cc2C1=O | inactive
58 | C[C@@H]1CCCCO[C@H](CN(C)Cc2ccccc2)[C@H](C)CN([C@H](C)CO)C(=O)c2cc(NC(=O)Cc3ccccc3)ccc2O1 | inactive
59 | CO[C@@H]1CN(C)C(=O)c2ccc(NS(C)(=O)=O)cc2OC[C@@H](C)N(C(=O)C2CCCCC2)C[C@H]1C | inactive
60 | C[C@@H]1CN([C@H](C)CO)C(=O)c2cc(NC(=O)Nc3ccc4c(c3)OCO4)ccc2O[C@@H]1CN(C)Cc1ccc(-c2ccccc2)cc1 | active
61 | C[C@@H]1CCCCO[C@H](CN(C)S(=O)(=O)c2ccccc2)[C@H](C)CN([C@H](C)CO)C(=O)c2cc(NS(C)(=O)=O)ccc2O1 | inactive
62 | C[C@H](CO)N1C[C@H](C)[C@H](CN(C)S(=O)(=O)c2cccs2)OCCCC[C@H](C)Oc2ccc(NC(=O)NC3CCCCC3)cc2C1=O | inactive
63 | C[C@H]1CCCCO[C@@H](CN(C)C(=O)CCC(F)(F)F)[C@@H](C)CN([C@@H](C)CO)C(=O)c2cc(NS(=O)(=O)c3ccc(F)cc3)ccc2O1 | inactive
64 | O=C(C[C@@H]1C[C@H]2c3cc(NS(=O)(=O)c4ccc(F)cc4)ccc3O[C@H]2[C@H](CO)O1)NCc1cccc(F)c1 | inactive
65 | C[C@@H]1CN([C@H](C)CO)C(=O)c2cc(NC(=O)Nc3ccc(F)cc3)ccc2O[C@@H](C)CCCCO[C@@H]1CN(C)C(=O)C1CCCCC1 | inactive
